Test results taken from PubChem BioAssay.
A number with no mark means an inactive call. How the calls were made is not given here.

Molecular target: Pantothenate synthetase (Mycobacterium tuberculosis (strain ATCC 25618 / H37Rv)) (UniProt P9WIL5)
Assay: Coupled enzyme confirmation of inhibitors against recombinant Mtb PanC (AID 375);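 further: 0% = full reaction with vehicle and 100% = no enzyme background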
Details: coupled enzyme assay; at 10 µM, hits give high values

Chain of Pantothenate synthetase (Mycobacterium tuberculosis (strain ATCC 25618 / H37Rv)) (P9WIL5 whole entry, looked up): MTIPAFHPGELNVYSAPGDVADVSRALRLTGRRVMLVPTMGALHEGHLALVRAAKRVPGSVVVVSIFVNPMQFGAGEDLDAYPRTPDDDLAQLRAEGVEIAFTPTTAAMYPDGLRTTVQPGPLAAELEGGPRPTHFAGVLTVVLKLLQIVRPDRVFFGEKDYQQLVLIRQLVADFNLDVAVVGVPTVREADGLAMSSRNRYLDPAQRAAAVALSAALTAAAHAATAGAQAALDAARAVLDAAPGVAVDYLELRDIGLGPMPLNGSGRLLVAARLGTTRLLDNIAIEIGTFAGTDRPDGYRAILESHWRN

SMILES | inhibition [%]
CN(C)CCN1C(=O)c2oc3ccc(Cl)cc3c(=O)c2C1c1cccc(Br)c1 (stereo not drawn) | 0
COc1ccc(C2C3=C(OC(C)=O)c4ccccc4C3=Nc3c2c(=O)n(C)c(=O)n3C)cc1 (stereo not drawn) | 2
Cc1cc(=O)n2nc(N3CCCC(C(=O)N4CCc5ccccc54)C3)sc2n1 (stereo not drawn) | 4
CC[N+](C)(C)Cc1ccccc1Br | 0
CC(Oc1ccccc1)C(=O)NC1CC(C)(C)NC(C)(C)C1 (stereo not drawn) | 0
COC(=O)CCCCC(=O)C1C(=O)CC(C)(C)C(C(=O)OC)C1=O (stereo not drawn) | 0
CC1(C)Cc2noc(N)c2C(C)(C)N1OC(=O)c1ccccc1 | 0
Cc1nc2ccc(CCO)cc2s1 | 0
CC(=O)NCc1cccc(CNC(C)=O)n1 | 11
CC1(C)CNC(=O)CC(C)(C)N1O | 0
O=C(c1ccc(CSCc2ccccc2F)o1)N1CCN(c2ccc(N3CCOCC3)nn2)CC1 | 0
CN1CCN(CC(=O)N2c3ccccc3C(=O)Nc3cccnc32)CC1 | 4
CC(NCCc1ccc(O)cc1)C(O)c1ccc(O)cc1 (stereo not drawn) | 0
CCCCc1ccc(NC(=O)N[C@H](C(=O)O)C(C)C)cc1 | 1
COC(=O)[C@H](C)NC(=O)Nc1cccc(C(F)(F)F)c1 | 0
CC(C(=O)OCn1nnc2ccccc2c1=O)N1C(=O)c2ccccc2C1=O (stereo not drawn) | 0
CC1CCN(C(=O)CCNS(=O)(=O)c2ccccc2)CC1 | 3
CC(=O)N1CCN(c2ccc(NC(=O)c3ccc(C(C)(C)C)cc3)cc2)CC1 | 0
